About 7,900 targets were measured; listed, in parts, are those with a hit and a random draw of the rest. About 0.6% of all pairs of compound and target were hits. A number with no mark means an inactive call.
Experiments:
Experiment in all cases: log2 fold change, soluble protein after heating vs DMSO (PISA); higher = thermal stabilisation; K562 cells, 10 uM, 30 min; active = over 0.2 and 3.5 SD of the protein, either way, in both replicates (recomputed)
[1] = compound: CC1=C(C=C(C=C1)NC(=O)C2=CC(=CC=C2)C(C)(C)C#N)NC3=CC4=C(C=C3)N=CN(C4=O)C
How it was run: (§1)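 Aliquots of K562 cells (2×10^6 cells/mL) treated with 10 μM compound for 30 min were heated for 3 min over 48°C-58°C. After pooling and extraction in PBS with 0.5% NP-40 at 4°C, soluble protein from a 21,000xg, 90 min spin was quantified by TMTpro 16plex LC-MS/MS with channel sums equalised. Thermal stability is expressed against control samples, from duplicates, as a log2 fold change.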

[2] = compound: CC1=C(C=C(C=C1)NC(=O)C2=CC(=CC=C2)N(C)C)NC(=O)C3=CC=C(C=C3)O
How it was run: as §1

[3] = compound: CC1=CC=C(C=C1)SC2=C3C=C(SC3=CN=C2)C(=O)N
How it was run: as §1

[4] = compound: CC1=NC(=CC=C1)C2=C(N=C(N2)C(C)(C)C)C3=CC4=NC=CN=C4C=C3
How it was run: as §1

Nexturastat A = compound: CCCCN(Cc1ccc(C(=O)NO)cc1)C(=O)Nc1ccccc1 [Nexturastat A]
How it was run: as §1

vemurafenib = compound: CCCS(=O)(=O)Nc1ccc(F)c(C(=O)c2c[nH]c3ncc(-c4ccc(Cl)cc4)cc23)c1F [vemurafenib]
How it was run: as §1

[5] = compound: CCCS(=O)(=O)Nc1ccc(F)c(C(=O)c2c[nH]c3ncc(Cl)cc23)c1F
How it was run: as §1

[6] = compound: CCCc1cc(C)[nH]c(=O)c1CNC(=O)c1cc(-c2ccnc(N3CCN(C)CC3)c2)cc2c1cnn2C(C)C
How it was run: as §1

givinostat = compound: CCN(CC)Cc1ccc2cc(COC(=O)Nc3ccc(C(=O)NO)cc3)ccc2c1 [givinostat]
How it was run: as §1

barasertib = compound: CCN(CCCOc1ccc2c(Nc3cc(CC(=O)Nc4cccc(F)c4)[nH]n3)ncnc2c1)CCOP(=O)(O)O [barasertib]
How it was run: as §1

[7] = compound: CC[C@@H]1C(=O)N(C)c2cnc(Nc3ccc(C(=O)NC4CCN(C)CC4)cc3OC)nc2N1C1CCCC1
How it was run: as §1

volasertib = compound: CC[C@@H]1C(=O)N(C)c2cnc(Nc3ccc(C(=O)N[C@H]4CC[C@H](N5CCN(CC6CC6)CC5)CC4)cc3OC)nc2N1C(C)C [volasertib]
How it was run: as §1

[8] = compound: CC[C@H](C)N1C=C(C2=C(C=C(C=C21)C3=CN=C(C=C3)N4CCNCC4)C(=O)NCC5=C(C=C(NC5=O)C)C)C
How it was run: as §1

epoxomicin = compound: CC[C@H](C)[C@@H](C(=O)N[C@@H]([C@@H](C)O)C(=O)N[C@@H](CC(C)C)C(=O)[C@]1(CO1)C)NC(=O)[C@H]([C@@H](C)CC)N(C)C(=O)C [epoxomicin]
How it was run: as §1

[9] = compound: CCn1c(C(=O)N(C2CC2)C2CC2)cc2c3c(ncn3C)c(Nc3cc(C)n(C)n3)nc21
How it was run: as §1

[10] = compound: CCn1cc(-c2ccnc3[nH]c(-c4cccc(CN(C)C)c4)cc23)c(-c2ccc(NC(=O)N(C)C)cc2)n1
How it was run: as §1

[11] = compound: CN(C)CC(=O)Nc1ccc2[nH]c(=O)c3ccccc3c2c1
How it was run: as §1

rosiglitazone = compound: CN(CCOC1=CC=C(C=C1)C[C@H]2C(=O)NC(=O)S2)C3=CC=CC=N3 (racemic) [rosiglitazone]
How it was run: as §1

[12] = compound: CN1C2=C(C3=C1C(=O)N(N=C3)CC4=CC(=CC=C4)N)SC(=C2)S(=O)C
How it was run: as §1

[13] = compound: CN1CCC(CNc2ccc3ncc(-c4cccc(OC(F)(F)F)c4)n3n2)CC1
How it was run: as §1

UniProt P31323, sequence (P31323 whole entry, looked up): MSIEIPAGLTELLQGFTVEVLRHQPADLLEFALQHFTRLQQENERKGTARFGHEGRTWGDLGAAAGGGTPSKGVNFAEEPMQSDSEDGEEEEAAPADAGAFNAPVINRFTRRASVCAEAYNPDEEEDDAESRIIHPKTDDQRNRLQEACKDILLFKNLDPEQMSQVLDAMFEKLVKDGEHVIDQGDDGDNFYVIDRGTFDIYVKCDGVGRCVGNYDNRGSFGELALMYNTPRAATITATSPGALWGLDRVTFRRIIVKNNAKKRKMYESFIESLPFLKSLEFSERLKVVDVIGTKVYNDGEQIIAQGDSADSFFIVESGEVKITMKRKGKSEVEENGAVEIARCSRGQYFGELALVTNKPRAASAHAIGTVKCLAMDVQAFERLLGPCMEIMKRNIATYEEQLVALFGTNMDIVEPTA
UniProt Q10713, sequence (Q10713 whole entry, looked up): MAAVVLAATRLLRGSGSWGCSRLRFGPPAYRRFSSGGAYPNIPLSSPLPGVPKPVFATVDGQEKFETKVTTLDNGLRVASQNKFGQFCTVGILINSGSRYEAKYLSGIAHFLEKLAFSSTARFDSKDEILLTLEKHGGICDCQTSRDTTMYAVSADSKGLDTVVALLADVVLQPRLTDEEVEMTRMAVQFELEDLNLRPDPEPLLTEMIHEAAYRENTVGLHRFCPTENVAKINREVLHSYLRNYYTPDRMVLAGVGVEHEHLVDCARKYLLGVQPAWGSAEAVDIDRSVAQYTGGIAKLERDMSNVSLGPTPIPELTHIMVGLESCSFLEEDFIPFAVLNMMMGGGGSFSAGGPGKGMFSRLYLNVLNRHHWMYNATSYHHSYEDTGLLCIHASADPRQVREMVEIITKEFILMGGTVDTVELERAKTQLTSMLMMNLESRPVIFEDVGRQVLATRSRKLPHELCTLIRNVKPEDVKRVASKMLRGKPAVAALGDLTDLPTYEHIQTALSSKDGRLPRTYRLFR
UniProt Q9UPN7, sequence (Q9UPN7 whole entry, looked up): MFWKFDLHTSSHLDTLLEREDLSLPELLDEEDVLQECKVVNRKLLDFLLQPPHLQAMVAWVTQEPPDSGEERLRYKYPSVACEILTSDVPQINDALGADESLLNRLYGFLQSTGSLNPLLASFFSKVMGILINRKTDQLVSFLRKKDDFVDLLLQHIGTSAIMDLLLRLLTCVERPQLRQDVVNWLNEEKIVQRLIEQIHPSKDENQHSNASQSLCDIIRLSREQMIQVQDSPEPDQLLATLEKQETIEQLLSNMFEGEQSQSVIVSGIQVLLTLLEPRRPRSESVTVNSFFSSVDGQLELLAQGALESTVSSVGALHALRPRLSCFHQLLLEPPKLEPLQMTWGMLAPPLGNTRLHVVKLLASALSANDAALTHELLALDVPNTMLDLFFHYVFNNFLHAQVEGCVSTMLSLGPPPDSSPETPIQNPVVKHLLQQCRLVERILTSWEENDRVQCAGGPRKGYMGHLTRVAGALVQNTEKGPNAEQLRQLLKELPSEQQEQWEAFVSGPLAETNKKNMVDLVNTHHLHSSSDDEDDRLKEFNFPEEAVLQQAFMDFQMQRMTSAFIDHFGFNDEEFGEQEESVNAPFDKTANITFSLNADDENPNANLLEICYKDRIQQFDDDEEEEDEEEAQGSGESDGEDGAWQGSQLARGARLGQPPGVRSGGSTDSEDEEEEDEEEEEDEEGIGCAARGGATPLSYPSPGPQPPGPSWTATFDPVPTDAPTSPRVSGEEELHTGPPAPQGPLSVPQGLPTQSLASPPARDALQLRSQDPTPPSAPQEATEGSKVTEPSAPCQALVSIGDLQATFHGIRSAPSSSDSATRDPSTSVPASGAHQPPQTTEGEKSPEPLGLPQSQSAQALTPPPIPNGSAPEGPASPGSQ
UniProt Q5JVF3, sequence (Q5JVF3 whole entry, looked up): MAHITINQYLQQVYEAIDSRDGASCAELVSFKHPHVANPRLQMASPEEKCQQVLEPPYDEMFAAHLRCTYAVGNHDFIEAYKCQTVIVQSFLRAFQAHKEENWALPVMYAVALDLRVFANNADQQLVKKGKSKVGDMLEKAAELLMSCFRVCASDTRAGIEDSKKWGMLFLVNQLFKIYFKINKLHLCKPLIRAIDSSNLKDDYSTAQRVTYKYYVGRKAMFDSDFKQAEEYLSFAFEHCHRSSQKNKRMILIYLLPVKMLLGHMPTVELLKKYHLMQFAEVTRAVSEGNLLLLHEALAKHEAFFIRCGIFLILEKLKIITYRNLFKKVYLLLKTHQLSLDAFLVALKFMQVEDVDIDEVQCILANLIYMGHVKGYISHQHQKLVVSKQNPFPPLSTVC
UniProt Q9NW08, sequence (Q9NW08 whole entry, looked up): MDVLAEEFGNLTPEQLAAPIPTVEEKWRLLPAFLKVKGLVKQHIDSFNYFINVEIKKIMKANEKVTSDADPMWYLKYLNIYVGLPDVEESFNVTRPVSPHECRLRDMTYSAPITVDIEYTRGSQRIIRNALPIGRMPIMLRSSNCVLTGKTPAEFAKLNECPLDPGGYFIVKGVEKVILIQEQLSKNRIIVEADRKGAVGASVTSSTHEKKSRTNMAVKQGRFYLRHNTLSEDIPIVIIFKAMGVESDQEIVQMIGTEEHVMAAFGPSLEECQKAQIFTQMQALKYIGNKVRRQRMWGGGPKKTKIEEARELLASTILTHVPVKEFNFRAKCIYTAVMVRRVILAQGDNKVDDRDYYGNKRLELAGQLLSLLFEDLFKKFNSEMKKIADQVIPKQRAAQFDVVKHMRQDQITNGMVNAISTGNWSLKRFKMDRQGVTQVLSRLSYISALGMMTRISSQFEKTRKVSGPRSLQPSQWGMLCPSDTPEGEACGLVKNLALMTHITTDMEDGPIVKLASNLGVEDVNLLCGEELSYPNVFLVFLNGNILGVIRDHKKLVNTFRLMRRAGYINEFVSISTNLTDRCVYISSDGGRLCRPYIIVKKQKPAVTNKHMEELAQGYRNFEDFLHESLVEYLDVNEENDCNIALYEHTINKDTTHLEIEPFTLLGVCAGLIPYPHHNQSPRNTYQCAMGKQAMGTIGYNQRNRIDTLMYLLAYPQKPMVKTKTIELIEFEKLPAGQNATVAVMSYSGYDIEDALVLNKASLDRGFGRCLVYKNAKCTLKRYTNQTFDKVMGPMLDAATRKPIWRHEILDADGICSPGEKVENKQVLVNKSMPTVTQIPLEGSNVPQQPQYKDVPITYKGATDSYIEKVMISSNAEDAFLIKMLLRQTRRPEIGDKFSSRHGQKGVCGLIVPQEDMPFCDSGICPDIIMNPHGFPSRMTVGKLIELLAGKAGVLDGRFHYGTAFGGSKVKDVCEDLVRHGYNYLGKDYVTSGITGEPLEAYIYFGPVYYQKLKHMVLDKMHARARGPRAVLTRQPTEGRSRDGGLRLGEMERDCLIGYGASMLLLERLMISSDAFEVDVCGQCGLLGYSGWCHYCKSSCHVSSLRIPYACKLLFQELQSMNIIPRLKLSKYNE
UniProt O43395, sequence (O43395 whole entry, looked up): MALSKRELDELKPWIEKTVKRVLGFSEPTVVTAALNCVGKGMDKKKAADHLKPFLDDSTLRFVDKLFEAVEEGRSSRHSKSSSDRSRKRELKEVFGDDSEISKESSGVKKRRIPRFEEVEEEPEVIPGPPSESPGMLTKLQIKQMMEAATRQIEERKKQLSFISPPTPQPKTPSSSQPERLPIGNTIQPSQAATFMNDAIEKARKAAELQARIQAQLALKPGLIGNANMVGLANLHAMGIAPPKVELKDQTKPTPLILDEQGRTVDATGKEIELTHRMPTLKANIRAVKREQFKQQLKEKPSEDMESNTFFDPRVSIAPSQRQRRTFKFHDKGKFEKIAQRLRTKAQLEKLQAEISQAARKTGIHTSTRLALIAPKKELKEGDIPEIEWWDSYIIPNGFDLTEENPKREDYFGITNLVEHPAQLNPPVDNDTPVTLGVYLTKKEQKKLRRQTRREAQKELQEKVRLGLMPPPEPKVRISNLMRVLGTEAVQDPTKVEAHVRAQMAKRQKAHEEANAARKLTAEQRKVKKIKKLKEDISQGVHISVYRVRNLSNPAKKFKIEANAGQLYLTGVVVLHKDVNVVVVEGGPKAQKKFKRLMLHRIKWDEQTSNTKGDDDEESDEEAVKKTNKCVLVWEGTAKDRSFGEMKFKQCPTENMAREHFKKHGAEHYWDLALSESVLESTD
UniProt Q9UNM6, sequence (Q9UNM6 whole entry, looked up): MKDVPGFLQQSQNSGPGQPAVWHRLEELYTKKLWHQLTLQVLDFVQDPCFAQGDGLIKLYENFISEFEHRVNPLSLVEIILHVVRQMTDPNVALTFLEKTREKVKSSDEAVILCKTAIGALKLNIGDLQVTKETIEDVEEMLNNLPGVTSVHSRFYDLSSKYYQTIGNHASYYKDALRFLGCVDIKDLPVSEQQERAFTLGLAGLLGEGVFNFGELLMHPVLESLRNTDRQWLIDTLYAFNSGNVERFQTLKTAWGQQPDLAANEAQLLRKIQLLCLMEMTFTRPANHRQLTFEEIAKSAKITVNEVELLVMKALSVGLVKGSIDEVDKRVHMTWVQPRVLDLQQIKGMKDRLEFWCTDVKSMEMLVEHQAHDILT
UniProt Q16537, sequence (Q16537 whole entry, looked up): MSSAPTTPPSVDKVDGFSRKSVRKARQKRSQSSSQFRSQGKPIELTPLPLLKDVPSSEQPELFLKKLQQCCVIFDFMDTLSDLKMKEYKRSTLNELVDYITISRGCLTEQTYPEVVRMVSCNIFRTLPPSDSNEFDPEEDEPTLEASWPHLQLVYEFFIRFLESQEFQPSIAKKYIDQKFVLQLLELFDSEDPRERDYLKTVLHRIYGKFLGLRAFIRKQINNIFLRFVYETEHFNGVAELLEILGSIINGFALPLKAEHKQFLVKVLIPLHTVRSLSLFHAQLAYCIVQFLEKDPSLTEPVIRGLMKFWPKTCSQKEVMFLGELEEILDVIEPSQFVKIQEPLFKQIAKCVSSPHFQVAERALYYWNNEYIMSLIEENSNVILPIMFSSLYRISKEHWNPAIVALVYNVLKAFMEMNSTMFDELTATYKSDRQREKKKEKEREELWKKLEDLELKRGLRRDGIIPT
UniProt Q15121, sequence (Q15121 whole entry, looked up): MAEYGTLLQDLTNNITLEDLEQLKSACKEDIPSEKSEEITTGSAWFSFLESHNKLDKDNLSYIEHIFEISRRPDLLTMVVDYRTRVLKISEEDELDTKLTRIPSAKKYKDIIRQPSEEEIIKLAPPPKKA

Target	log2 fold change [1]	log2 fold change [2]	log2 fold change [3]	log2 fold change [4]	log2 fold change (Nexturastat A)	log2 fold change (vemurafenib)	log2 fold change [5]	log2 fold change [6]	log2 fold change (givinostat)	log2 fold change (barasertib)	log2 fold change [7]	log2 fold change (volasertib)	log2 fold change [8]	log2 fold change (epoxomicin)	log2 fold change [9]	log2 fold change [10]	log2 fold change [11]	log2 fold change (rosiglitazone)	log2 fold change [12]	log2 fold change [13]
PCID2 (UniProt Q5JVF3)	0.024	-0.026	-0.066	0.033	0.153	0.069	0.202	0.071	0.114	-0.016	-0.032	0.016	0.072	0.027	-0.149	0.035	-0.021	0.064	0.055	-0.086
QRSL1 (UniProt Q9H0R6)	-0.001	-0.079	0.018	0.041	-0.09	0.086	0.061	0.093	0.033	0.044	0.044	-0.167	0.069	0.027	-0.003	-0.029	0.023	0.055	-0.053	-0.095
PRKCA (UniProt P17252)	-0.014	-0.068	-0.016	0.007	0.023	-0.015	0.012	-0.021	-0.02	0.025	0.073	-0.179	0.025	-0.018	-0.029	0	0.017	0.032	-0.15	-0.29
PEA15 isoform 2 (UniProt Q15121)	0.004	-0.039	0.042	-0.008	-0.071	0.002	0.122	-0.003	0.003	0.082	-0.078	-0.162	-0.018	0	0.083	0.022	0.004	0.025	-0.002	0.039
PTTG1 (UniProt O95997)	0.007	-0.353	0.02	-0.077	0.098	-0.081	-0.045	-0.021	0.068	0.023	0.105	0.124	0.008	0.293 (active)	0.008	0.057	-0.02	0.008	0.008	-0.092
PMPCA (UniProt Q10713)	0.046	-0.049	0.014	0.006	-0.102	0.025	0.037	-0.006	-0.019	-0.027	0.018	0.158	0.021	0.029	0.016	-0.095	0.013	0.024	-0.124	0.138
PSMD13 (UniProt Q9UNM6)	0.03	0.034	-0.068	-0.029	0.064	-0.05	-0.048	-0.016	-0.05	-0.041	0.075	0.217	0.008	-0.288 (active)	0.012	0.043	-0.01	0.009	0.02	0.038
PRPF3 (UniProt O43395)	0.05	-0.025	0.038	0.117	-0.087	0.1	0.081	-0.005	0.086	0.028	-0.114	-0.34 (active)	0.069	0.069	-0.05	-0.062	0.116	0.059	0.004	-0.17
PRKCB isoform 2 (UniProt P05771)	0.005	-0.014	-0.003	0.01	-0.01	0.009	-0.007	0.002	0.001	0.015	-0.068	-0.213 (active)	0.04	0.03	-0.005	-0.06	0.006	0.007	-0.054	-0.135
QKI (UniProt Q96PU8)	0.05	-0.037	0.019	0.036	-0.109	0.033	0.084	-0.045	0.023	-0.003	-0.008	-0.1	0.084	0.049	0.022	0.023	0.034	0.041	0.017	-0.172
PRKAR2B (UniProt P31323)	0.04	0.017	0.038	0.022	0.046	0.033	0.052	-0.014	0	0.047	-0.037	0.053	0.056	0.025	-0.023	-0.023	-0.008	0.051	0.005	-0.495 (active)
PRKCD (UniProt Q05655)	-0.015	-0.025	-0.012	-0.016	-0.032	0.015	0.013	-0.045	-0.021	0.023	0.036	-0.073	0.031	-0.003	0.005	-0.067	-0.009	0.062	-0.05	-0.159
PPP2R5E (UniProt Q16537)	-0.049	-0.065	-0.023	0.066	0.003	0.027	0.07	0.03	0.032	0.027	-0.259 (active)	-0.404 (active)	-0.025	-0.034	-0.009	-0.165	0.018	0.099	-0.048	-0.99 (active)
POTEI (UniProt P0CG38)	0.056	-0.035	-0.012	0.052	-0.071	0.08	0.014	-0.072	-0.018	0	-0.009	-0.009	-0.043	-0.039	-0.026	0.009	-0.006	-0.028	-0.06	0.035
POLR3B (UniProt Q9NW08)	0.024	-0.062	-0.008	0.022	0.026	0.003	0.172	0.063	0.138	0.114	0.029	-0.44	0.134	0.07	-0.069	-0.028	0.075	0.035	0.105	-0.058
PPP6R1 (UniProt Q9UPN7)	0.014	0.023	0.022	0.036	-0.1	0.08	0.018	-0.001	-0.018	-0.025	-0.098	-0.297 (active)	0	-0.033	0.029	0.026	0.053	0.026	-0.007	-0.048
